# Measurements published in the supplement of paper PMC8726507.
# System: Plasmodium falciparum NF54-HGL (transmission to Anopheles stephensi)
# Assay: percentage of barcode signal found in uninfected mosquitoes (transmission-blocking activity); higher = stronger blocking of transmission to mosquito, active = 80 or more
# Settings: 10 µM; gametocyte preincubation time 24 h; readout time post-feed 8 days
# Protocol: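 The mixture was fed to Anopheles stephensi in 96-well plates as blood meals tagged with DNA-barcoded Asaia bacteria. Eight days later, mosquitoes were classed infected or uninfected by luminescence (mean + 5 SD of unfed controls). Barcodes were quantified by Luminex MagPlex-TAG in the pooled uninfected and infected Asaia cultures, background-corrected, and the score is % of barcode signal in uninfected mosquitoes = 100*Iu/(Iu+Ii).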
row,SMILES,percentage of barcode signal found in uninfected mosquitoes
1,O=C(Nc1ccc2c(c1)B(O)OC2)c1ccccc1C(F)(F)F,84.1% (active)
2,CN(C)CCNC(=O)N1CCCN(c2ncnc3cc(-c4ccccc4)sc23)CC1,34.3% (inactive)
3,Brc1cncc(-c2cc(NCCCn3ccnc3)nc(-c3ccccc3)n2)c1,-0.102% (inactive)
4,COc1ccc(C2CC(c3cccs3)=NN2C(=O)c2ccco2)cc1OC (stereo not given),57.1% (inactive)
5,Cc1cnc(CCNC(=O)c2cc(-c3ccc(Cl)cc3)cs2)[nH]1,7.14% (inactive)
6,Cc1nc(-c2ccccn2)nc(NCCc2ccc(S(C)(=O)=O)cc2)c1Cl,67% (inactive)
7,CN1CCN(c2cc(-c3ccc(F)cc3)nc(-c3ccncc3)n2)CC1,1.2% (inactive)
8,CC(C)n1ncc2c(C(=O)NCC(c3cccs3)N3CCOCC3)cc(-c3ccccc3)nc21 (stereo not given),29.6% (inactive)
9,NS(=O)(=O)c1cncc(-c2ccc3nccc(-c4cn[nH]c4)c3n2)c1,78.5% (inactive)
10,COc1ccc(C2=NN(C3CCCCCC3)C(=O)C2(C)C)cc1OCCCCOc1ccc(-c2nn[nH]n2)cc1,7.2% (inactive)
11,O=C(NCCN1CCCC1)c1cc(NCCCCN2CCC(F)(F)CC2)nc2ccc(Cl)cc12,91.2% (active)
12,Cc1cc2nc(NC(=O)C(C)(C)C)nc(Cl)c2n1Cc1ccc(Cl)cc1,79.6% (inactive)
13,O=C(NC1CC1)c1ccc(N2CCC(Cc3ccccc3)CC2)nc1,77.8% (inactive)
14,O=S(=O)(c1ccc(Cl)cc1)N1CCN(C(=S)NCc2ccco2)CC1,29.2% (inactive)
15,O=C(Nc1ccc(N2CCNCC2)nc1)c1oc(-c2ccccc2)nc1C(F)(F)F,79.2% (inactive)
16,c1ccc(-c2cc(N3CCCCC3)c3ccccc3n2)nc1,53.1% (inactive)
17,CCc1nc2ccccc2n1CC(O)COc1cc(C)ccc1Cl (stereo not given),41.3% (inactive)
18,NCCCC(N)(C(=O)O)C(F)F (stereo not given),37.7% (inactive)
19,CCOC(=O)c1cc(-c2csc(Nc3c(C)cc(C)cc3C)n2)on1,11.5% (inactive)
20,Cc1cc(Nc2ccncc2)n2nc(C)c(-c3ccccc3Cl)c2n1,53.9% (inactive)
21,O=C(c1ccco1)N(CCCn1ccnc1)c1nc2c(Cl)cccc2s1,17.2% (inactive)
22,COc1ccccc1CNC(=O)c1cc(C2CC2)nc2c1cnn2C(C)C,62.8% (inactive)

# Same assay, conditions: 20 µM; gametocyte preincubation time 24 h; readout time post-feed 8 days
row,SMILES,percentage of barcode signal found in uninfected mosquitoes
1,O=C(Nc1cccc(-c2ccc(NCCCN3CCCC3)nc2)c1)c1ccccc1,29.8% (inactive)
2,c1ccc(C[C@@H]2CN(c3nccc(Oc4ccc(-n5ccnc5)cc4)n3)CCN2)cc1,35.3% (inactive)
3,COc1cc(Br)cc2cc(C(=O)Nc3cccc(C(F)(F)F)c3)c(=O)oc12,19.3% (inactive)
4,NS(=O)(=O)c1cccc(-c2ccc3ncc(N4CCOCC4)nc3c2)c1,64.7% (inactive)
5,CCN(CC)CCCN1CCN(C(=O)c2cccc(-c3noc(C(F)(F)F)n3)c2)CC1,64.3% (inactive)
6,CCCc1ccc(S(=O)(=O)Nc2ccc(CN3CCN(CC4CC4)CC3)cc2)cc1,9.2% (inactive)
7,Nc1ncc(-c2cn[nH]c2)cc1-c1nc2cc(Cl)cnc2[nH]1,48.9% (inactive)
8,Cc1cc(OCC(=O)Nc2ccc(C(C)C)cc2)n(C)c(=O)c1C#N,35% (inactive)
9,COc1cc(C2=NCCN2)cc2cc(-c3ccc(C4=NCCN4)cc3)oc12,95.1% (active)
10,c1cncc(NCc2ccc(-c3cc4ccncc4cc3OC3CCNCC3)s2)c1,99.4% (active)
11,COc1ccc2nccc(NC(=O)C3CCN(CCc4ccc(Cl)cc4)CC3)c2n1,5.62% (inactive)
12,Clc1ccc(-n2cc(COc3ccnc4ccccc34)nn2)cc1,34.4% (inactive)
13,CCCn1c(NC(=O)c2ccc3ccccc3n2)nc2ccccc21,56.6% (inactive)
14,Cn1c(=O)c2c(S(C)(=O)=O)snc2n(C)c1=O,21.4% (inactive)
15,CN1CCCN(C(c2ccccc2)c2ccc(Cl)cc2)CC1 (stereo not given),25.1% (inactive)
16,CCN(CC)C(=O)N1CCN(C)CC1,4.35% (inactive)
17,NC(CC(=O)c1ccc(Cl)cc1Cl)C(Cl)(Cl)Cl (stereo not given),86.9% (active)
18,O=C(CN1CCOCC1)Nc1ccc2ncnc(Nc3ccc(OCc4cccc(F)c4)c(Cl)c3)c2c1,1.6% (inactive)
